# From PubChem BioAssay (NCI)
# About 83,000 compounds went through this panel and 20% of them were active in at least one assay; those are over-represented in the sample as a whole.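 Each cell line was grown in a 96-well plate and treated with one concentration of compound for 48 hours. Values below 10 were considered active.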 Unmarked numbers belong to inactive results. Activity calls are given as the source filed them.
# Legend:
# Test in all cases: NCI-60 one-dose screen, 48 h (100 = growth as untreated, 0 = no growth, -100 = all killed)
# Conditions in all cases: 10 µM unless noted
# HCT-15 colon = tested on: HCT-15 colon
# HT29 colon = tested on: HT29 colon
# SNB-75 CNS = tested on: SNB-75 CNS
# SNB-19 CNS = tested on: SNB-19 CNS
# U251 CNS = tested on: U251 CNS
# PC-3 prostate = tested on: PC-3 prostate
# SK-MEL-5 melanoma = tested on: SK-MEL-5 melanoma
# UACC-62 melanoma = tested on: UACC-62 melanoma
# LOX IMVI melanoma = tested on: LOX IMVI melanoma
# SK-MEL-28 melanoma = tested on: SK-MEL-28 melanoma
Compound,growth (HCT-15 colon),growth (HT29 colon),growth (SNB-75 CNS) [%],growth (SNB-19 CNS) [%],growth (U251 CNS),growth (PC-3 prostate),growth (SK-MEL-5 melanoma),growth (UACC-62 melanoma) [%],growth (LOX IMVI melanoma),growth (SK-MEL-28 melanoma)
CCOc1ccc2nc3ccc(Cl)cc3nc2c1,97.1%,90.5%,108,97.7,96.4%,99.9%,67.1%,79.4,101%,
CC[C@H](Nc1ncnc2nc[nH]c12)c1nc2cccc(NCc3ccc(C(=O)NO)o3)c2c(=O)n1-c1ccccc1,103%,91.3%,71.6,99.7,107%,93.3%,101%,92.6,95.4%,
C=CCC(CCC(CC=C)C(=O)OCC)C(=O)OCC (stereo unspecified),105%,102%,77.8,96.2,102%,97.9%,108%,101,92.1%,
COc1ccc2oc(=O)cc(CN3C(=O)S/C(=C\c4ccc(Cl)cc4)C3=O)c2c1,92.3%,103%,98.7,99,101%,91.8%,101%,83.1,95.2%,
COc1ccc(Cn2cc3c(c2-c2ccccc2)CCc2cnoc2-3)cc1N,20%,10.5%,29.1,44.5,24.8%,23.7%,8.52% (active),42.4,31.4%,63.6%
CNc1ccc(Nc2ccc(S(=O)(=O)O)cc2)c2c1C(=O)c1ccccc1C2=O,98.6%,105%,101,104,96.6%,101%,99.9%,94.6,88.2%,
COc1ccc(C2C3(C#N)C(N)=NC(=C(C#N)C#N)C23C#N)cc1OC (stereo unspecified),114%,116%,107,106,103%,111%,105%,99.8,98.7%,
O=C(NCCCl)Nc1nccnc1OCc1ccc(F)cc1,104%,102%,90.3,94.9,101%,96.5%,107%,93.7,98.3%,
COc1cc(/C(=C2/O[C@@H]([C@H]3COC(C)(C)O3)[C@H]3OC(C)(C)O[C@@H]23)c2ccc3c(c2)OCO3)cc(OC)c1OC,91.3%,68.4%,51.8,75.7,47.1%,82.9%,71.2%,76.1,47%,
CCOc1ccc(N(C)c2ccc(/C=C/C3=[N+](C)c4ccccc4C3(C)C)cc2)cc1,18.9%,-25.1% (active),41.6,26.8,-82.8% (active),0.484% (active),2.07% (active),28.5,-48.1% (active),
O=C(O)COc1ccc([N+](=O)[O-])cc1Cl,94.1%,113%,94.3,107,96.5%,97.6%,106%,111,100%,104%
O=C(O)/C(Br)=C/c1c[nH]c2ccc(Br)cc12,114%,106%,105,126,105%,123%,107%,104,101%,63.7%
O=C(O)CC1Cc2ccccc2C1C(=O)O (stereo unspecified),101%,106%,92.4,95,103%,94.5%,103%,97.3,91.7%,109%
CC([C@H]1CCC2C3CCC4C[C@@H](N)CC[C@]4(C)C3CC[C@@]21C)N(C)C (stereo partly specified),3.11% (active),15.1%,55.8,98.7,65.9%,64.5%,-47.8% (active),50.9,17.5%,-26.6% (active)
